What all share (assay): DAPPL (digital affinity profiling via proximity ligation, sequencing); 10 mM Tris-HCl pH 7.5, 50 mM NaCl, 1 mM DTT, 4% glycerol, room temperature, 30 min; GST-TFs on glutathione beads, 16-mer random dsDNA library, 0.1% formaldehyde crosslink after washing; high values mean tight binding
One test addresses T1, FLI1 (Homo sapiens, UniProt Q01543 1-452).
T1 sequence: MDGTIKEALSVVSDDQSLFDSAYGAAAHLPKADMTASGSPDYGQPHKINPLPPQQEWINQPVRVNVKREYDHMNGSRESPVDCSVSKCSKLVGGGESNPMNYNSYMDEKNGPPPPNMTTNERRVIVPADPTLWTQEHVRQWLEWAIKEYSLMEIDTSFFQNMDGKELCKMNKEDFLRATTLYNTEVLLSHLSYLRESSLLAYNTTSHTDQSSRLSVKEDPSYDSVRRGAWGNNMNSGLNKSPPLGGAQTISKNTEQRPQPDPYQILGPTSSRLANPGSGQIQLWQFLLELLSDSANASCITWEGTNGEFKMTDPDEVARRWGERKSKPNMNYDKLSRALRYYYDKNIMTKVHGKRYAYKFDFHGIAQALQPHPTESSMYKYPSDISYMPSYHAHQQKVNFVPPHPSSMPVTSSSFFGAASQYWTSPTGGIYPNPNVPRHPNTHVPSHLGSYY
To be noted: protein: recombinant; tags: N-terminal GST; dsDNA, one strand shown. The method, boiled down:
(§1)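 Beads coated with glutathione captured GST-fused human transcription factors that had been expressed in yeast, and the factors were then given DNA barcodes and pooled with a tag-only sample. The pools were incubated with 200 nmole of a random double-stranded 16-mer DNA library in Tris/NaCl/DTT/glycerol buffer for 30 min at room temperature, washed, crosslinked with 0.1% formaldehyde and proximity-ligated with BsaI/T4 ligase at 37 °C for 1 h. PCR amplification and Illumina NextSeq500 sequencing came last. Binding signal is each hexamer's read frequency for a factor divided by its frequency for the tag-only sample.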

For another test, the target named is T2, ELK1 (Homo sapiens, UniProt P19419 1-428).
T2 sequence: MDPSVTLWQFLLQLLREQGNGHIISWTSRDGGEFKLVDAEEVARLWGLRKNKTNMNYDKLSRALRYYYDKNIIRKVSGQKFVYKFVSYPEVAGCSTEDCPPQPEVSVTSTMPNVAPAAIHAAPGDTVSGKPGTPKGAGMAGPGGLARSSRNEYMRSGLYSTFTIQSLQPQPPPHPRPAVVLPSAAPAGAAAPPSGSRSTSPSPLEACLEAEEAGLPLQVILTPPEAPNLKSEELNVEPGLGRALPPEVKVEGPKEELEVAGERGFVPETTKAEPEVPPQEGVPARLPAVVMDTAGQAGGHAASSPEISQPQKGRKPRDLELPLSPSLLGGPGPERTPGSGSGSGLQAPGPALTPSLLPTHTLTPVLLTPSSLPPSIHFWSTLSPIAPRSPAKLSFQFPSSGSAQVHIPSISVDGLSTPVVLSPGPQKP
The following applies: protein: recombinant; tags: N-terminal GST; dsDNA, one strand shown. The method, boiled down:
as §1

The target of the next test is T3, GABPA (Homo sapiens, UniProt Q06546 1-454).
T3 sequence: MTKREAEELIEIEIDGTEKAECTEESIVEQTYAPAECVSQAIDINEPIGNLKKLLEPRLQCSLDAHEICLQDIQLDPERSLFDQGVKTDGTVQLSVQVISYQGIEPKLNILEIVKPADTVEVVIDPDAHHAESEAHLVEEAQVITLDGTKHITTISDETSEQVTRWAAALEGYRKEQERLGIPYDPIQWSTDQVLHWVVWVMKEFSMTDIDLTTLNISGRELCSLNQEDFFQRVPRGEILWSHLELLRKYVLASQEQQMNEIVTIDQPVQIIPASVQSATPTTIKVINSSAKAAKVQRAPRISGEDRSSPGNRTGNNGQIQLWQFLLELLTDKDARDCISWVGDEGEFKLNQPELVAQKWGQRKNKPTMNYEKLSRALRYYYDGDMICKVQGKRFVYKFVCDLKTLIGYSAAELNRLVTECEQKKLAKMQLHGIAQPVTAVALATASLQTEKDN
To be noted: protein: recombinant; tags: N-terminal GST; dsDNA, one strand shown. In outline:
as §1

A further test concerns the target T4, ERG (Homo sapiens, UniProt P11308 1-479).
T4 sequence: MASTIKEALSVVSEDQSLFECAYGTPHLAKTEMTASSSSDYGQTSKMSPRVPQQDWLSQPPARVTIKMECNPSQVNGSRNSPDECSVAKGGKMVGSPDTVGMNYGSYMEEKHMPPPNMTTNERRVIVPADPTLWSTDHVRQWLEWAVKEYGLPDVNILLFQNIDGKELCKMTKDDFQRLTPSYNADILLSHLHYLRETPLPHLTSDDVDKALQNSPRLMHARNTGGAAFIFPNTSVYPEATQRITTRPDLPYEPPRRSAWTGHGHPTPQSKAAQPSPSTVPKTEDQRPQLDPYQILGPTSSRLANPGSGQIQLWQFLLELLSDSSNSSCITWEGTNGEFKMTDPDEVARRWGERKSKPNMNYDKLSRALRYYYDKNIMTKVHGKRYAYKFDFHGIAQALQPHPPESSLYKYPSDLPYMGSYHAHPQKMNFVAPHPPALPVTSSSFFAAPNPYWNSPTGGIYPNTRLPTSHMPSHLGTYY
To be noted: protein: recombinant; tags: N-terminal GST; dsDNA, one strand shown. In outline: as §1

The target in another test is ELF1 (Homo sapiens, UniProt P32519 1-619). To be noted: protein: recombinant; tags: N-terminal GST; dsDNA, one strand shown. In outline:
as §1

In the next test the target is T5, EHF (Homo sapiens, UniProt Q9NZC4 1-300).
T5 sequence: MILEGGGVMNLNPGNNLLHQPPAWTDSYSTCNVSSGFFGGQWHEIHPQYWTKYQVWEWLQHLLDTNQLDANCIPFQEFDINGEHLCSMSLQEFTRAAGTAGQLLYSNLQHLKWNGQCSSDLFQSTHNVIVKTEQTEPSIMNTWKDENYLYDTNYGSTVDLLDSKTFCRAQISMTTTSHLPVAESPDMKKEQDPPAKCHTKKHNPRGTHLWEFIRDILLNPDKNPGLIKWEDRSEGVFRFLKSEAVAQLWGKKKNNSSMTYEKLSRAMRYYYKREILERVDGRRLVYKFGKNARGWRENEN
The following applies: protein: recombinant; tags: N-terminal GST; dsDNA, one strand shown. In outline:
as §1

A further test concerns the target SPI1 (Homo sapiens, UniProt P17947 1-270). The following applies: protein: recombinant; tags: N-terminal GST; dsDNA, one strand shown. The method, boiled down:
as §1

For a further test, the target named is SPIB (Homo sapiens, UniProt Q01892 1-262). The following applies: protein: recombinant; tags: N-terminal GST; dsDNA, one strand shown. In outline: as §1
A further test concerns the target T6, ELK3 (Homo sapiens, UniProt P41970 1-407).
T6 sequence: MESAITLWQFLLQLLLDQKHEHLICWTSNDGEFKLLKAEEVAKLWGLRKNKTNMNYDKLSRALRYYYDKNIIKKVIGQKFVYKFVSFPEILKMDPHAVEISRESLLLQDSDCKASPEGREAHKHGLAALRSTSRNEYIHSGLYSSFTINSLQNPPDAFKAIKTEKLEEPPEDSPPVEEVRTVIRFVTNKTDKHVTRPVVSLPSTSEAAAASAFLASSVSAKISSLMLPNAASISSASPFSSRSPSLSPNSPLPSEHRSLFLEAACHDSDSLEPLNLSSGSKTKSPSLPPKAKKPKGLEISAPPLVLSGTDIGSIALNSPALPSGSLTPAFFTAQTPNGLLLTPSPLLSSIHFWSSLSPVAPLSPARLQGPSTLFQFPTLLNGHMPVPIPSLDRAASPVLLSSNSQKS
To be noted: protein: recombinant; tags: N-terminal GST; dsDNA, one strand shown. In outline: as §1

Another test addresses T7, FEV (Homo sapiens, UniProt Q99581 1-238).
T7 sequence: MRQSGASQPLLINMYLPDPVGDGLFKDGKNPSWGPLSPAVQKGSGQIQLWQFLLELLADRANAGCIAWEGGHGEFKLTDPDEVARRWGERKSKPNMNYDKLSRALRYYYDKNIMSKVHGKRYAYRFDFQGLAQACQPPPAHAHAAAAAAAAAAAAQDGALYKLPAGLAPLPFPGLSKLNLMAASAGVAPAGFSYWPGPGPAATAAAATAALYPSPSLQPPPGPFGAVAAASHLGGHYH
The following applies: protein: recombinant; tags: N-terminal GST; dsDNA, one strand shown. The method, boiled down: as §1

The target in the next test is ETV5 (Homo sapiens, UniProt P41161 1-510). The following applies: protein: recombinant; tags: N-terminal GST; dsDNA, one strand shown. In outline: as §1
A further test concerns the target HSF1 (Homo sapiens, UniProt Q00613 1-529). The following applies: protein: recombinant; tags: N-terminal GST; chain copies: 3; dsDNA, one strand shown. In outline:
as §1

The target in a further test is T8, SPIC (Homo sapiens, UniProt Q8N5J4 1-248).
T8 sequence: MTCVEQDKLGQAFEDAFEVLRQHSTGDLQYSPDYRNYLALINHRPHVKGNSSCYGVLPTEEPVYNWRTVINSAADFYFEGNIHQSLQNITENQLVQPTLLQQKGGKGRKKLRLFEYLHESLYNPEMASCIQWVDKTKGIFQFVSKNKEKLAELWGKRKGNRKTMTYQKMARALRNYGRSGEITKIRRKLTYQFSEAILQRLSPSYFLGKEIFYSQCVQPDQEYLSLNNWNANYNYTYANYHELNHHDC
To be noted: protein: recombinant; tags: N-terminal GST; dsDNA, one strand shown. The method, boiled down: as §1

The next test deals with ELF4 (Homo sapiens, UniProt Q99607 1-663). The following applies: protein: recombinant; tags: N-terminal GST; dsDNA, one strand shown. The method, boiled down: as §1
The target of a further test is T9, ELK4 (Homo sapiens, UniProt P28324-2 1-405).
T9 sequence: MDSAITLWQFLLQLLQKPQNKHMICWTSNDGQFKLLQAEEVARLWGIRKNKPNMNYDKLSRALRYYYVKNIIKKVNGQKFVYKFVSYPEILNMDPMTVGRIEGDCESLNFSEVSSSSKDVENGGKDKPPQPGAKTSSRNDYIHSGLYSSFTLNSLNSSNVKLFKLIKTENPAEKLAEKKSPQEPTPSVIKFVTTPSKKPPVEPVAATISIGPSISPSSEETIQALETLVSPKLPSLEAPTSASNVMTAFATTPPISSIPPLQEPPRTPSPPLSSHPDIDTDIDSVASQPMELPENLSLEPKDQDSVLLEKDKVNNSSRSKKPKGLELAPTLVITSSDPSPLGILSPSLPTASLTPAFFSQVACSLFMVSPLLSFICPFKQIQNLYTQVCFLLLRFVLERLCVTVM
The following applies: protein: recombinant; tags: N-terminal GST; dsDNA, one strand shown. The method, boiled down:
as §1

Another test has as its target T10, ETV2 (Homo sapiens, UniProt O00321 1-342).
T10 sequence: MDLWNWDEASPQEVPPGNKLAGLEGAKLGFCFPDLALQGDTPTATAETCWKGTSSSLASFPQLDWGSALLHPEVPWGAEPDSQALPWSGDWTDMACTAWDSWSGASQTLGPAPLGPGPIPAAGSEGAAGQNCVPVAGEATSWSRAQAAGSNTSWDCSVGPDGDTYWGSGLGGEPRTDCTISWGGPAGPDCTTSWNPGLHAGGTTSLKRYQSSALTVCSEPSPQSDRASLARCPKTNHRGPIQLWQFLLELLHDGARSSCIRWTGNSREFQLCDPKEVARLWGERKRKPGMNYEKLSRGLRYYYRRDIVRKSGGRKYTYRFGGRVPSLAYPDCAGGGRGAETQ
The following applies: protein: recombinant; tags: N-terminal GST; dsDNA, one strand shown. The method, boiled down:
as §1

A further test deals with T11, ELF3 (Homo sapiens, UniProt P78545 1-371).
T11 sequence: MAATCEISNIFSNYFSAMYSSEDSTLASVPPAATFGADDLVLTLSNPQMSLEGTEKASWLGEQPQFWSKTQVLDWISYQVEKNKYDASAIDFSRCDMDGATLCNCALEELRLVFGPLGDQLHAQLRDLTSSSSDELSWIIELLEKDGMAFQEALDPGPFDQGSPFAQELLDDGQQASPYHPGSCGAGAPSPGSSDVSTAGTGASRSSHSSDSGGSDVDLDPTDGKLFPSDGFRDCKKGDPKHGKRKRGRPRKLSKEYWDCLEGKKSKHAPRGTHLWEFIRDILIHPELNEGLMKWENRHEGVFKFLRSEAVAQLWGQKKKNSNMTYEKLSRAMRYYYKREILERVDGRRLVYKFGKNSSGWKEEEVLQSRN
The following applies: protein: recombinant; tags: N-terminal GST; dsDNA, one strand shown. The method, boiled down: as §1

The target in the next test is CRX (Homo sapiens, UniProt O43186 1-299). The following applies: protein: recombinant; tags: N-terminal GST; dsDNA, one strand shown. The method, boiled down:
as §1

A further test has as its target ETV1 (Homo sapiens, UniProt P50549 1-477). To be noted: protein: recombinant; tags: N-terminal GST; dsDNA, one strand shown. The method, boiled down: as §1

Sequence of ETV5 (P41161 whole entry): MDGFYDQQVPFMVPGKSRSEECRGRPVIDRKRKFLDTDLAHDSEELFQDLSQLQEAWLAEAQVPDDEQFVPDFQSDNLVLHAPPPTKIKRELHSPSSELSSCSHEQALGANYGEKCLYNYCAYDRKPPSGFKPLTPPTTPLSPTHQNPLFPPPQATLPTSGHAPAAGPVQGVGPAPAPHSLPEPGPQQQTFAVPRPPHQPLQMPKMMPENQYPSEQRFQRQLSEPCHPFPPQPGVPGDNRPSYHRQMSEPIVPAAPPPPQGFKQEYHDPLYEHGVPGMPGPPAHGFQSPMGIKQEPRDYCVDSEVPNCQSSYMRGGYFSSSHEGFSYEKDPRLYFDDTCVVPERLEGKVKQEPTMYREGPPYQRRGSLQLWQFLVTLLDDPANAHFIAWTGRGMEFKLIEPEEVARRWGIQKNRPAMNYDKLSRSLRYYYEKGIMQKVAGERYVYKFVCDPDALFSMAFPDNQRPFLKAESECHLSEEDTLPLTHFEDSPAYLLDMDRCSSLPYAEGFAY
Sequence of HSF1 (Q00613 whole entry): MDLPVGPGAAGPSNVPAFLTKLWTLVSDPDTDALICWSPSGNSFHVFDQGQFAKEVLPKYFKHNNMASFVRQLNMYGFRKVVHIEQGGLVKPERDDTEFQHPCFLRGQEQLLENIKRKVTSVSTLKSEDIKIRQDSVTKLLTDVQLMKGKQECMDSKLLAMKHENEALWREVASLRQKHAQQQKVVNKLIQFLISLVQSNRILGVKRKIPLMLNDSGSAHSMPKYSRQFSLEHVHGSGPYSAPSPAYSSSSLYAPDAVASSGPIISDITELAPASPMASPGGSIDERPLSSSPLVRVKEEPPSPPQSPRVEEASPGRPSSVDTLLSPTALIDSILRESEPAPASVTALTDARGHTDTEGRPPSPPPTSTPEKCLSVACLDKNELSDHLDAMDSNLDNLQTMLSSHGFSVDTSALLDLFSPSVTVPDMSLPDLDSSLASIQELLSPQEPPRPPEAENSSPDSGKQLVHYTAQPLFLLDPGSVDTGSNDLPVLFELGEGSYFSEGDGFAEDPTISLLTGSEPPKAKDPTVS
Sequence of SPIB (Q01892 whole entry): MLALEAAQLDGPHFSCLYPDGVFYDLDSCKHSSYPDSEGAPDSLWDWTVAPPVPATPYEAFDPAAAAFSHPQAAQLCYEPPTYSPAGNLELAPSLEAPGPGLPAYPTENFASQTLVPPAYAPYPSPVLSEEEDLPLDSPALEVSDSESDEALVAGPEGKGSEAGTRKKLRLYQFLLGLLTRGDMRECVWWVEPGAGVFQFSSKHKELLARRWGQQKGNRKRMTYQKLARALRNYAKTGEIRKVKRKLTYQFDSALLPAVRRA
Sequence of ETV1 (P50549 whole entry): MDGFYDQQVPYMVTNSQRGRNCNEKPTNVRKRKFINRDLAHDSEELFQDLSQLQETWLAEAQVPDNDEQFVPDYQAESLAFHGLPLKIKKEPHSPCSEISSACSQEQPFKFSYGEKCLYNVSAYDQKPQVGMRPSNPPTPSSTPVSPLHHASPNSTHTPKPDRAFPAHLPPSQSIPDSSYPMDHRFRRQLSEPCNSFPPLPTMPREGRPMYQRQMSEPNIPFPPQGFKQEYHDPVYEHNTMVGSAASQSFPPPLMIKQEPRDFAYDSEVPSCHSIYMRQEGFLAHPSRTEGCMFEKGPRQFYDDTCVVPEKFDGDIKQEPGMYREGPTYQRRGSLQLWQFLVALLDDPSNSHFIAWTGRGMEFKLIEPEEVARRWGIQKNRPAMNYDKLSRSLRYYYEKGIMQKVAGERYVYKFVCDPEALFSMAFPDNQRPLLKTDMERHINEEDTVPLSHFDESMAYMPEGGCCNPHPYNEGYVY
Sequence of CRX (O43186 whole entry): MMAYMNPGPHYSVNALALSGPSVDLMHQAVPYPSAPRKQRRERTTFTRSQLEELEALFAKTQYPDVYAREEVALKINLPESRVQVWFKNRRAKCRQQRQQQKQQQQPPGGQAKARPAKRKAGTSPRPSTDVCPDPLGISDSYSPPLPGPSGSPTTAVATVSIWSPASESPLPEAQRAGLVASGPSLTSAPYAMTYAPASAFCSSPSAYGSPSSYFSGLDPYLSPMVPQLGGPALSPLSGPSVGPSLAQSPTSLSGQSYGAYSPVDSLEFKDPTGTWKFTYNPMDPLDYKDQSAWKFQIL
Sequence of ELF4 (Q99607 whole entry): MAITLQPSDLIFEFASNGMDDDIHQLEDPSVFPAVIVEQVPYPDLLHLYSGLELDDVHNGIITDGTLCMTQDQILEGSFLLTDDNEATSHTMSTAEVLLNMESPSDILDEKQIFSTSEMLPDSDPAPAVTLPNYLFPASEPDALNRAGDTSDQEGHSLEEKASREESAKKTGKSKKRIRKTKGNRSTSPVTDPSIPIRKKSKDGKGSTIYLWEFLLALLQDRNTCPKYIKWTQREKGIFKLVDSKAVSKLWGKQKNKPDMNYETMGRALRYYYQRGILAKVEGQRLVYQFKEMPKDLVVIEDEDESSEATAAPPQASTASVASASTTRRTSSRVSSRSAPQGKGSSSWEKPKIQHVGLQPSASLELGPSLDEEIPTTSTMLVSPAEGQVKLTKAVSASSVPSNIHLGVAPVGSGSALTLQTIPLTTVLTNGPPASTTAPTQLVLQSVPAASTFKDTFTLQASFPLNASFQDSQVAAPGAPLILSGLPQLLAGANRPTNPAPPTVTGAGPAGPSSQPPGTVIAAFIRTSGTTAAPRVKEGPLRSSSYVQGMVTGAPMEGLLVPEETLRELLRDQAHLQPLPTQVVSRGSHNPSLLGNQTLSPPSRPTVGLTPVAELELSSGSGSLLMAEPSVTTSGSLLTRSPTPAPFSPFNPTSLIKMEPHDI
Sequence of ELF1 (P32519 whole entry): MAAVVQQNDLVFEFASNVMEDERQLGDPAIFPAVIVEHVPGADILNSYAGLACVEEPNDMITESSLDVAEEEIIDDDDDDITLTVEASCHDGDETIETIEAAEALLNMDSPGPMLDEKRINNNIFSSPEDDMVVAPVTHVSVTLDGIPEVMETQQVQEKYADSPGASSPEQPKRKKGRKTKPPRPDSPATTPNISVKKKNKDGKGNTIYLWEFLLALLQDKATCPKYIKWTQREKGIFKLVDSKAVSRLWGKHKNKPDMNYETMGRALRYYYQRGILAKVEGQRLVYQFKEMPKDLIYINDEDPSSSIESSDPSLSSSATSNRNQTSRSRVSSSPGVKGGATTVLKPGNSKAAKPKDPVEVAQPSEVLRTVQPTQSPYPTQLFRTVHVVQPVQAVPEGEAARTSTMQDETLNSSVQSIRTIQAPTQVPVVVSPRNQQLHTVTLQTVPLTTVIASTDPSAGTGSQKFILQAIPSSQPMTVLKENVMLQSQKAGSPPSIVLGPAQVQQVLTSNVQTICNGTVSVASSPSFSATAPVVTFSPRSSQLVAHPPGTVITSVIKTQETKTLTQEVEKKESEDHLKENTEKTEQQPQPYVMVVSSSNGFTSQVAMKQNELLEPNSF

For TTAAAT, the binding signal was 1.17 fold enrichment (6-mer frequency, TF over GST control) with FLI1; 1.11 fold enrichment (6-mer frequency, TF over GST control) in the test with ELK1; 1.1 fold enrichment (6-mer frequency, TF over GST control) with GABPA; 1.11 fold enrichment (6-mer frequency, TF over GST control) with ERG; 1.19 fold enrichment (6-mer frequency, TF over GST control) in the test with ELF1; 1.14 fold enrichment (6-mer frequency, TF over GST control) with EHF. Further, the binding signal with SPI1 is 1.12 fold enrichment (6-mer frequency, TF over GST control); with SPIB it was 1.13 fold enrichment (6-mer frequency, TF over GST control); with ELK3, 1.25 fold enrichment (6-mer frequency, TF over GST control); with FEV, 1.16 fold enrichment (6-mer frequency, TF over GST control); with ETV5, 1.2 fold enrichment (6-mer frequency, TF over GST control); with HSF1 it was 1.85 fold enrichment (6-mer frequency, TF over GST control). Also, the binding signal with SPIC is 1.21 fold enrichment (6-mer frequency, TF over GST control); with ELF4, 1.14 fold enrichment (6-mer frequency, TF over GST control); in the test with ELK4, 1.22 fold enrichment (6-mer frequency, TF over GST control); in the test with ETV2, 1.25 fold enrichment (6-mer frequency, TF over GST control); with ELF3, 1.22 fold enrichment (6-mer frequency, TF over GST control); in the test with CRX it was 2.92 fold enrichment (6-mer frequency, TF over GST control). Further, the binding signal with ETV1 is 1.16 fold enrichment (6-mer frequency, TF over GST control).
